# Assay outcomes as filed in PubChem BioAssay.
# MCF10A rerep = DNA re-replication induction in MCF 10a cells. MCF 10A DNA re-replication, Hoechst nuclear intensity, 48 h. Potency, µM (top dose mostly 46.1 µM), for the others: at the top dose activity, positive = re-replication, actives largely listed as activators. actives 2.9% (n = 350,000). AID 624296; also: % of control where 0% means no effect; nearly all actives have a fitted effect of over 50% in size
# PINK1 modulator = modulators of PINK1 expression | PINK1 immunofluorescence, high-content cytometry, 24 h | Potency, µM (top dose mostly 76.6 µM), without a hit: top-dose activation (PINK1 increase), actives largely listed as activators | actives 0.2% (n = 410,000); active = well fitted activation curve with a large enough effect; inconclusive = small, poorly fitted or top-dose-only effect; cell line not stated here; also: % of control where 0% means no effect; nearly all actives have a fitted effect of over 65% in size
#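 PINK1 protein, normally rapidly degraded, was detected by immunofluorescence after 24 hour compound treatment of a stable cell line. Titration data (5 concentrations) came from laser-scanning cytometry, with CCCP-treated wells as controls.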
# KB-3-1 tox = KB-3-1 parental cell cytotoxicity; KB-3-1 viability, CellTiter-Glo ATP luminescence, 72 h; Potency, µM (top dose mostly 46.1 µM), usual class: cytotoxic; actives 1.4% (n = 400,000); AID 1347075; also: % is scaled to controls: 0 for no effect and ±100 for the full control effect; nearly all actives have a fitted effect of over 60% in size
#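 Cytotoxicity in the drug-sensitive parental line KB-3-1 was scored as loss of CellTiter-Glo luminescence following 72 h incubation with compound. Values come from curve fitting of normalized concentration-response data.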
# KB-V1 cytotox = KB-V1 MDR subline cytotoxicity; KB-V1 MDR cells viability, CellTiter-Glo, 72 h; Potency, µM (highest dose often 46.1 µM), hits mostly cytotoxic; actives 3.4% (n = 400,000); also: % is scaled to controls: 0 for no effect and ±100 for the full control effect; nearly all actives have a fitted effect of over 60% in size
#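 Readout: CellTiter-Glo luminescence, 10 min after addition. Cells: KB-V1 MDR subline, 72 h at 37 degrees C with compound. Analysis: corrected, normalized data fitted to concentration-effect curves.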
# SW480 rerep = inducers of DNA re-replication in SW480 colon cancer cells. SW480 DNA re-replication, Hoechst DNA content imaging, 48 h. Potency, µM (doses to about 46.1 µM), inactives show top-dose re-replication activation, actives largely listed as activators. actives 1.8% (n = 340,000); also: % of control where 0% means no effect; nearly all actives have a fitted effect of over 55% in size
#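 Treated cells incubate 48 hr (37 C, 5% CO2), are stained 40 min with Hoechst, and nuclear fluorescence is enumerated; a rise in nuclei with high DNA signal marks re-replication.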
# Numbers without * were called inactive; i = inactive; ? = inconclusive; · = not tested or not shown; [ ] = dose if it differs, or a comment. A selection: hits, their analogues and other compounds. The true share with any hit is near 6.7%. Unless noted, calls follow the shape of the dose curve; as a rule, active = well fitted curve in the direction sought with a large enough effect; inconclusive = small, poorly fitted or top-dose-only effect, or another doubt; inactive = no such curve, though single readings can be large; an effect the other way counts as inactive or inconclusive. Potency is read from the fitted curve at half-maximal effect.
SMILES,MCF10A rerep,PINK1 modulator,KB-3-1 tox,KB-V1 cytotox,SW480 rerep
CCSC1=NSC2=NC(=O)/C(=C\c3coc4ccccc4c3=O)C(=N)N12,18µM*,21%,i,i,?
Cc1ccc2nc(-c3ccc(-c4cccc(Cl)c4)cc3)c(NCc3ccccc3)n2c1,?,8%,i,i,0.33µM*
Cc1cc(C)c2c(c1)cc(C)c1nnc(SCC(=O)Nc3ccc(S(=O)(=O)N4CCCCC4)cc3)n12,-3%,3%,i,18µM*,9%
COc1ccc(C(=O)Nc2nc3c(s2)CCCC3)cc1S(=O)(=O)N1CCCc2ccccc21,?,-2%,?,5.2µM*,?
COC(=O)C[C@H]1c2cc(F)ccc2S(=O)(=O)N1C1CC1,·,·,i,?,·
COc1ccc2nc(NC(=S)N(C)C)sc2c1,11%,4%,21µM*,3.3µM*,-9%
COc1ccccc1S(=O)(=O)N(C)C[C@@H]1OCc2cn(nn2)CCCC(=O)N([C@H](C)CO)C[C@H]1C,·,1%,i,i,·
CCOC(=O)c1ccc(NC(=O)c2cc3sccc3n2Cc2ccc(Cl)cc2)cc1,·,4%,i,i,·
CC1=CC(C)(C)N(S(=O)(=O)c2ccc(C)cc2)c2ccc(C)cc21,-2%,?,6.5µM*,?,7%
CS(=O)(=O)c1ccc(C(=O)OCC(=O)N2CCCC2)cc1[N+](=O)[O-],·,8%,i,i,·
Brc1ccc(-c2nc3ccc(Br)cn3c2Cc2ccccc2)cc1,·,1%,?,i,·
O=C(c1cnn2c(C(F)(F)F)cc(-c3ccccc3)nc12)N1CCCCC1c1cccnc1 (configuration not stated),0%,1%,i,i,-2%
CCOC(=O)c1ccc(NC(=O)Nc2nncs2)cc1,·,?,?,0.33µM*,·
Cc1c(N=Nc2c(-c3ccc([N+](=O)[O-])cc3)[nH]n(C(N)=S)c2=O)cccc1[N+](=O)[O-],?,3.2µM*,21µM*,16µM*,?
CCCC1CC(C(=O)Nc2ccccc2)C(=O)O1 (configuration not stated),?,-1%,i,i,18%
CC(c1nc2ccccc2[nH]1)n1c(=O)c(-c2ccco2)nc2ccccc21 (configuration not stated),·,·,i,i,·
Cc1ccc(-c2nc3sc(C(N)=O)c(N)c3c3c2CCCC3)cc1,5.2µM*,-2%,i,?,16µM*
COc1ccccc1/C=N/NC(=O)c1nnn(-c2nonc2N)c1-c1ccccc1,2%,4%,i,i,2%
COc1ccc(C(=O)NCCc2cc3c(OC)ccc(OC)c3[nH]c2=O)cc1OC,4%,-1%,i,?,6%
CCOC(=O)c1ccc(NC(=O)NCc2cccnc2)cc1,-8%,1%,i,i,-10%
Cc1ccc(N2C(=O)CSC23C(=O)N(CC(=O)NCc2ccccc2)c2ccccc23)cc1 (configuration not stated),·,-5%,i,i,·
Cc1cc(N2CCN(c3nc4ccccc4s3)CC2)n2ncnc2n1,17%,2%[38.3 µM],2.6µM*,1µM*,-13%
COc1ccc(CNC(=O)c2cnn(-c3ccccc3)c2-n2cccc2)cc1OC,·,-1%,?,?,·
Cc1occc1-c1nnc(-c2cc([N+](=O)[O-])cc([N+](=O)[O-])c2)o1,0%,0%,i,i,13µM*
O=C1c2c(-c3ccc(Br)cc3)noc2CCN1Cc1cn(Cc2cccnc2)nn1,·,·,?,23µM*,·
SMILES,MCF10A rerep,PINK1 modulator,KB-3-1 tox,KB-V1 cytotox,SW480 rerep
CCOc1cccc2cc(C(N)=O)c(=N)oc12,-11%,1%,i,i,?
CC(=O)Nc1cccc(NC(=O)c2cccc(S(=O)(=O)N3CCN(Cc4ccccc4)CC3)c2)c1,14%,-2%,i,i,-1%
O=C(NCc1ccc(Cl)cc1)c1cc2c(s1)-c1ccccc1SC2,·,2%,·,·,·
CCOC(=O)C1(Cc2cccc(Cl)c2)CCCN(C(=O)c2c(CC)noc2C)C1 (configuration not stated),2%,0%,i,?,-14%
COc1ccc2nc(C)cc(N/N=C/c3ccc(F)cc3)c2c1,23µM*,-1%,26µM*,?,16µM*
CCOc1ccccc1C(=O)Nc1cc(OC)ccc1OC,9%,0%,i,15µM*,1%
